Bioassay records from PubChem BioAssay.
RORg inh = inhibitors of mouse ROR gamma transcriptional activity | Drosophila S2 Gal4-RORgamma UAS-luciferase reporter, 20 h | 5.4% of 310,000 active | Potency, µM (titrated, usually from 53.6 µM), hits mostly inhibitors | P51450 | AID 2551; note: nearly all actives have a fitted effect of over 60% in size
Target sequence (P51450 whole entry, looked up, the tested form may be a part): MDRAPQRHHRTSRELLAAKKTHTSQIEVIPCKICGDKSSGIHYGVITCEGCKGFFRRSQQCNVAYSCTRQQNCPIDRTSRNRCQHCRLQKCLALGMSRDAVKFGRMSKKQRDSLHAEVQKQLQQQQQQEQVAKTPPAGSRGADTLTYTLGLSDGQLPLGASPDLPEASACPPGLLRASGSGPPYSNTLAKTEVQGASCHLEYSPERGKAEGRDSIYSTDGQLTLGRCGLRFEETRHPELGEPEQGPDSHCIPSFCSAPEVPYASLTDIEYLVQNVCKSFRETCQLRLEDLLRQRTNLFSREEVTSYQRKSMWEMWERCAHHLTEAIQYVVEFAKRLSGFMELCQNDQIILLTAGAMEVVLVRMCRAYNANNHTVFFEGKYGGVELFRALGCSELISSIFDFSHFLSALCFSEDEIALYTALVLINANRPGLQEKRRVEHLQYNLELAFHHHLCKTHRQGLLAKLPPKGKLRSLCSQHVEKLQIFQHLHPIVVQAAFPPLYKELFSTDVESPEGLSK
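In this cell-based reporter format, copper sulfate (700 uM final) drives Gal4–ROR gamma fusion expression from a metallothionein promoter in Drosophila Schneider cells; compounds preincubated 1 hr, reporter read after 20 hr at ambient temperature.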
BRCA1 expr up = increases BRCA1 expression | MCF7-BRCA1-FFLuc reporter, luminescence, 48 h; response scale: scaled: vehicle 0%, 10 µM genistein 100% | Potency, µM (top dose mostly 46.1 µM), most hits filed as activators | 1.1% of 380,000 active | AID 624202; note: nearly all actives have a fitted effect of over 80% in size
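Luminescence from a BRCA1-driven firefly luciferase in MCF7 cells was read after 48 h compound exposure at 37 C. Data normalized against DMSO and a 10microM genistein activation control, then curve-fitted across the titration.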
Giardia killer = kills Giardia lamblia; activity change, % at 7.66 µM, hits read low; Giardia lamblia trophozoite viability; 0.15% of 340,000 active; in the data active = activity change below about -80%; inconclusive = between about -30% and that limit;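 note: parasites exposed to compound for two days anaerobically before the ATP read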
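Luminescence from cellular ATP indicates surviving trophozoites (100 cells/well) following 48 hrs anaerobic compound treatment at 37 deg C; signal develops 15-30 min at room temperature.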
VP16 counter = Gal4-VP16 reporter inhibition counter-screen. Drosophila S2 Gal4-VP16 UAS-luciferase, luminescence, 20 h. Potency, µM (highest dose often 53.6 µM), actives largely listed as inhibitors. 3.5% of 310,000 active. AID 2546;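 note: Gal4-VP16 expression switched on by copper sulfate through the metallothionein promoter; nearly all actives have a fitted effect of over 50% in size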
ELG1 DNA repair = blocks ELG1-dependent DNA repair in HEK293T cells; HEK293T ELG1-luciferase reporter, luminescence, 16 h; DNA damage induced by 5-fluorouridine; Potency, µM (series often up to 46.1 µM), actives largely listed as inhibitors; 2.3% of 330,000 active; note: nearly all actives have a fitted effect of over 55% in size
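Cells (2,000 per well) received 5-fluorouridine plus test compound or DMSO and were incubated 16 hr at 37 °C, 5% CO2. Luciferase activity was read by luminescence 30 min after ONE-Glo addition; signal suppression marked inhibition of damage-induced ELG1 function.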
p53 reactivator = re-activators of mutant p53 | H1299 p53-A138V BP100-luciferase reporter, luminescence, 24 h | Potency, µM (titrated, usually from 92.2 µM), hits mostly activators | AID 504706 | 0.063% of 320,000 active; note: nearly all actives have a fitted effect of over 45% in size
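p53-null H1299 cells stably carrying temperature-sensitive p53-A138V and a BP100-luciferase reporter were pinned with compounds (4-point, 1:5 series) and held 24 hrs at 37 deg C. Luminescence was read 10 min after detection reagent.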
A number is an active result; n = inactive; u = inconclusive; x = no result shown; [ ] = another dose, or the depositor's remark. Shown are actives, neighbours in structure and some others; about 7.6% of the full set was active somewhere. Unless noted, calls come from the whole dose curve; as a rule, active = well fitted curve in the direction sought with a large enough effect; inconclusive = small, poorly fitted or top-dose-only effect, or another doubt; inactive = no such curve, though single readings can be large; an effect the other way counts as inactive or inconclusive.

SMILES	RORg inh	BRCA1 expr up	Giardia killer	VP16 counter	ELG1 DNA repair	p53 reactivator
CCCCn1c(-c2cccnc2)n[nH]c1=S	u	n	n	n	n	n
Cc1ccc(S(=O)(=O)N2CCN(C(=O)COC(=O)c3cncc(Br)c3)CC2)c(C)c1	x	n	n	x	n	n
CC1CCN(c2ccc(-c3cccc(NC(=O)c4ccco4)c3)nn2)CC1	x	n	u	x	u	n
O=C(CSc1nnc(-c2ccccc2F)n1C1CC1)Nc1cccnc1Cl	u	n	n	39.8µM	u	n
O=C(CNS(=O)(=O)c1ccccc1)NCc1cccnc1	n	n	n	n	n	n
COc1ccc(-n2nnnc2SCC(=O)Nc2cc(OC)c([N+](=O)[O-])cc2C)cc1	6.3µM	n	n	10µM	u	n
CC1CCc2nn(CC(=O)Nc3ccc(F)cc3F)cc2C1 (configuration not stated)	n	n	n	n	u	n
O=C(Nc1nc(-c2ccc(Cl)cc2)cs1)C1CCCO1 (configuration not stated)	n	6.3µM	n	n	u	n
COc1ccc(C(=O)Nc2c(-c3ccccc3)nc3ccccn23)c(OC)c1	n	n	n	n	n	n
CCOC(=O)c1cnn(-c2nc3sc4c(c3c(=O)[nH]2)CCCC4)c1N	0.562µM	x	x	0.794µM	n	n
COc1ccc(Cn2c(=S)[nH]c3cc(C(=O)N4CCN(c5ccccc5)CC4)ccc3c2=O)cc1	u	n	n	n	n	n
COc1ccc(-c2nc(NC(C)=O)sc2-c2ccccc2)cc1	n	n	n	n	20.6µM	n
O=C(Cc1cccs1)NCc1cccc(Cl)c1	n	13µM	n	n	u	n
CCCCC#Cc1cncc(C(=O)NN)c1	7.94µM	n	n	7.94µM	n	n
Nc1cc(=O)n(Cc2ccco2)c(=S)[nH]1	x	n	x	x	x	x
CCCNC(=O)COC(=O)C1CCN(S(=O)(=O)c2ccc3c(c2)OCCO3)CC1	x	n	n	x	n	n
COc1cc(NC(=O)c2cc([N+](=O)[O-])ccc2NC(=O)CNCc2ccccn2)cc(OC)c1	n	n	n	u	6.5µM	n
Cc1cccc(NC(=O)c2cccc(S(=O)(=O)Nc3ccccc3C(=O)O)c2)c1	n	n	n	n	u	x
Cc1cccn2cc(-c3ccc(F)cc3)nc12	u	n	n	u	u	x
Cc1ccc2sc(NNC(=O)c3cc(-c4cccs4)nc4ccccc34)nc2c1C	4.5µM	x	x	18µM	u	n
CCc1ccc(N2CN(CCc3ccccc3)CNC2=S)cc1	1.26µM	n	n	6.31µM	n	n
CCOCCn1c(N2CCN(c3ccc(OC)cc3)CC2)nc2c1c(=O)[nH]c(=O)n2C	n	n	n	n	u	n
Cc1ccc(NC(=O)c2ccccn2)c(Br)c1	n	3.5µM	n	n	u	u
Clc1ccccc1-c1nc(Nc2ccncc2)c2ccccc2n1	11µM	x	x	n	x	x
CSc1nc2ccccc2c(=O)n1N	n	n	n	n	n	n
SMILES	RORg inh	BRCA1 expr up	Giardia killer	VP16 counter	ELG1 DNA repair	p53 reactivator
COc1cc2c(cc1OC)CN(C(=O)CN1CCN(S(=O)(=O)c3ccccc3)CC1)CC2	n	n	n	n	n	n
CSc1ccc(Cc2ccc(Cl)cc2Cl)nn1	n	u	n	n	u	u
S=c1[nH]nc(-c2ccc(Cl)cc2)n1/N=C/C=C/c1ccco1	u	n	n	n	n	n
COc1ccc(-c2nc3c(=O)n(C)c(=O)nc-3n(C)n2)cc1	x	n	-99	x	x	x
Cc1cc(C)n(-c2ncnc3ccccc23)n1	n	n	n	n	n	n
CC(=O)Nc1ccc(NC(=O)c2nc(S(=O)(=O)Cc3cccc(C)c3)ncc2Cl)cc1	6.3µM	n	n	5µM	u	n
COc1ccc(CN(C)C(=O)c2cc(-c3ccc(OC)c(OC)c3)nc3ccccc23)c(OC)c1	n	n	n	n	n	n
